PP5 primary: PP5 (human) phosphatase inhibition. P53041. AID 1987. purified PP5c, OMFP substrate fluorescence. actives 0.18% (n = 320,000). inhibition, % at 6.7 µM;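 active = inhibition above the campaign's mean inhibition across all tested compounds plus 3 SD, cut at about 9.5% in these data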;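 also: 0% = DMSO only and 100% = 100 µM cantharidin control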
PP1 inh: counter-screen for PP5 inhibitors: inhibitors of human PP1-alpha | P62136 | purified PP1alpha, OMFP fluorescence | inhibition, % at 6.7 µM | actives 0.9% (n = 320,000) | AID 2235;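 active = inhibition above the mean inhibition of all tested compounds plus 3 SD, computed separately for each screening campaign, cut at about 15% in these data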
KLK7 zymogen act: activates the human kallikrein-7 zymogen. purified proKLK7, EDANS-DABCYL substrate fluorescence; 100% is mature enzyme control, 0% vehicle. activation, % at 7 µM. actives 0.9% (n = 370,000);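 active = activation above the mean of all tested compounds plus 3 SD, computed per campaign excluding outliers beyond control limits, cut at about 13% in these data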
Target sequence (P49862 whole entry, looked up): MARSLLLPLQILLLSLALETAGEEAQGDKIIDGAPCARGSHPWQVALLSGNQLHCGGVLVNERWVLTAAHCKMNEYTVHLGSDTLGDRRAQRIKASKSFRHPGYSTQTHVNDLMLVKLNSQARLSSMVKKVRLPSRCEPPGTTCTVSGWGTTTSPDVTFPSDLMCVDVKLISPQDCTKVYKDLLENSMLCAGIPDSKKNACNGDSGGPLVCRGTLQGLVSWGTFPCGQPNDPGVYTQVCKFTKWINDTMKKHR
GASC-1 inh: blocks human GASC-1 demethylase activity; Q9H3R0; GST-JMJD2C(1-420) H3K9me3 demethylation, DELFIA europium; inhibition, % at 2.35 µM; actives 0.069% (n = 330,000); AID 2099;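 active = more than half of a compound's replicate wells show inhibition beyond 50%, single wells judged on their own value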;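 also: signal counts dimethyl H3K9 product captured on neutravidin plate; 0% = median of DMSO wells and 100% = 0.3 times that DMSO median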
Target sequence (Q9H3R0 1-420 limits assumed): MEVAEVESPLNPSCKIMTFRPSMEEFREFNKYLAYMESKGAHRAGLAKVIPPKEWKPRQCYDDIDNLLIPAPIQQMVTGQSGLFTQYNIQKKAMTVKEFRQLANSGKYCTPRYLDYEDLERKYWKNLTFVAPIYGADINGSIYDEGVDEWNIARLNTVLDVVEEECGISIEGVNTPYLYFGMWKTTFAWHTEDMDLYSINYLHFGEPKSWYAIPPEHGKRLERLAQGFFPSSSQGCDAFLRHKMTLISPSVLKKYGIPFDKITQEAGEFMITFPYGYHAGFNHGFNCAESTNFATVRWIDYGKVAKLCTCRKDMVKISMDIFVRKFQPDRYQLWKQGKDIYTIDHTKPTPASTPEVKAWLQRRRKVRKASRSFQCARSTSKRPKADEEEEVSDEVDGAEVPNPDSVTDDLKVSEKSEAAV
PG9 binder: PG9 antibody binding by small molecule; TR-FRET gp120-PG9 antibody binding; inhibition, % at 6.7 µM; actives 0.43% (n = 360,000); AID 624416; in the data active = inhibition above about 8.5%
NR1D1 modulator: modulators of human Rev-erb alpha DNA binding; P20393; Rev-erbα–FITC-DNA binding, fluorescence polarization, 90 min; actives 0.79% (n = 370,000); activity, % at 10 µM;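 active = activity above about 14%, limit read from the data; passing the limit was not always enough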;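 also: 0% = DMSO wells with 35 nM protein and 100% = DMSO wells with 750 nM protein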
KLK7 act conf: confirmation of human kallikrein-7 zymogen activators. shares compounds with KLK7 zymogen act. purified proKLK7, EDANS-DABCYL substrate fluorescence; scaled: vehicle 0, mature enzyme 100. activation, % at 7 µM. actives 68% (n = 3,200). AID 686949;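 active = activation, as change over the incubation, above the mean of all tested compounds plus 3 SD, cut at about 13% in these data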
EDANS-DABCYL int: counter-screen for kallikrein-7 activators: EDANS-DABCYL optical interference; shares compounds with KLK7 zymogen act; actives 80% (n = 3,200); EDANS-DABCYL substrate fluorescence interference, no enzyme, 4 h; solvent 0%, active enzyme control 100%; activation, % at 7 µM;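 active = activation above the all-compound mean plus 3 SD, ignoring values outside control-based bounds, cut at about 4.8% in these data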;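 also: value is the 4 h activation minus the activation read at time zero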
K7 EDANS ctr: EDANS fluorescence interference in dose response, no enzyme. shares compounds with KLK7 zymogen act. EDANS-DABCYL peptide fluorescence interference. EC50, µM. actives 20% (n = 250). AID 720493;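 active = compounds that raise the fluorescence signal in this interference counterscreen, with EC50 at or below 10 µM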;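 also: intact quenched peptide substrate alone read at 355 nm excitation and 520 nm emission; signal is fluorescence gain from T0 to T4 after four hours at room temperature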
Starred values were filed as active, the others as inactive. Compounds with a hit are over-represented: about 2.8% of the library has one in this group of screens.

Results for COc1ccc(O[C@@H]2O[C@H](COC(C)=O)[C@@H](OC(C)=O)[C@H](OC(C)=O)[C@H]2NC(C)=O)cc1 ?
PP5 primary: 0.3; PP1 inh: -0.3; KLK7 zymogen act: 0.2; GASC-1 inh: 1.9; PG9 binder: -1.1; NR1D1 modulator: -4.8

Results for CCN1CCN(Cc2c(O)ccc3c2O/C(=C\c2ccc(C)cc2)C3=O)CC1 ?
PP5 primary: 1.7; PP1 inh: -3.3; KLK7 zymogen act: 44.0*; GASC-1 inh: -0.7; PG9 binder: -4.4; NR1D1 modulator: -0.6; KLK7 act conf: 18.2*; EDANS-DABCYL int: 7.1*; K7 EDANS ctr: >69.5

How did CCCCN(C(=O)NC(=O)Nc1ccc(C)cn1)S(C)(=O)=O do in these assays?
PP5 primary: 1.4; PP1 inh: -0.7; KLK7 zymogen act: 18.9*; GASC-1 inh: -4.9; PG9 binder: 0.7; NR1D1 modulator: 1.2; KLK7 act conf: 4.1; EDANS-DABCYL int: 3.3

What do the screens show for `CCCCN(CC)CCNC(=O)c1cc2c(=O)n(C)c3ccccc3c2s1`?
PP5 primary: 1.6; PP1 inh: -1.4; KLK7 zymogen act: 19.1*; GASC-1 inh: -1.8; PG9 binder: 1.7; NR1D1 modulator: 1.5; KLK7 act conf: 1.2; EDANS-DABCYL int: -2.0

How did COc1cc(/C=C/c2ccc3cccc(O)c3n2)c(Br)cc1O do in these assays?
PP5 primary: 1.7; PP1 inh: 12.9; KLK7 zymogen act: 0.5; GASC-1 inh: -15.3; PG9 binder: -0.7; NR1D1 modulator: 0.0

How did C#CCN1C(=O)[C@]2(OCCC=C[C@H]2C)c2cc(OC)ccc21 do in these assays?
KLK7 zymogen act: 0.0; PG9 binder: 0.0; NR1D1 modulator: -1.3

Results for O=c1c(-c2ccccc2Cl)coc2c(CN3CCCCC3)c(O)ccc12 ?
PP5 primary: 1.7; PP1 inh: 3.1; KLK7 zymogen act: 59.8*; GASC-1 inh: -10.0; PG9 binder: 1.3; NR1D1 modulator: -1.6; KLK7 act conf: 73.9*; EDANS-DABCYL int: 74.1*

What do the screens show for `CCCCN(CC)CCCNC(=O)c1cc2c(=O)[nH]c3ccccc3c2s1`?
PP5 primary: -0.5; PP1 inh: -4.2; KLK7 zymogen act: 14.7*; GASC-1 inh: 0.0; PG9 binder: -0.8; NR1D1 modulator: -1.8; KLK7 act conf: 8.8; EDANS-DABCYL int: 6.2*

How did Cc1[nH]nc2c1C(c1ccc(F)cc1)N(Cc1ccccc1)C2=O (centres undefined) do in these assays?
KLK7 zymogen act: 0.1; PG9 binder: -1.4; NR1D1 modulator: 3.6

What do the screens show for `CCN(CC(=O)Nc1c(F)cccc1F)C(=O)CCc1nc2sc3c(c2c(=O)[nH]1)CCCC3`?
PP5 primary: 0.5; PP1 inh: 2.1; KLK7 zymogen act: 0.8; GASC-1 inh: -1.9; PG9 binder: 1.6; NR1D1 modulator: -16.0

How did CSc1nnc(-c2cc3c(s2)-c2ccccc2CC3)o1 do in these assays?
PP5 primary: 0.0; PP1 inh: 3.1; KLK7 zymogen act: -152.4; GASC-1 inh: -16.5; PG9 binder: 0.2; NR1D1 modulator: -6.7

Results for COc1ccccc1C1C=C(c2ccccc2)Nc2nnnn21 (centres undefined) ?
PP5 primary: 0.4; PP1 inh: -2.6; KLK7 zymogen act: 20.6*; GASC-1 inh: -10.9; PG9 binder: -1.4; NR1D1 modulator: -2.3; KLK7 act conf: 16.4*; EDANS-DABCYL int: 13.5*; K7 EDANS ctr: inactive

Results for COc1cc(/C=C/C(=O)OCC(=O)Nc2ccc3c(c2)OCCO3)ccc1OCC#N ?
PP5 primary: -0.2; PP1 inh: -0.3; KLK7 zymogen act: 38.3*; GASC-1 inh: 2.3; PG9 binder: -2.2; NR1D1 modulator: 0.2; KLK7 act conf: 128.1*; EDANS-DABCYL int: 110.1*

How did COc1ccc2c(c1)c1ncn(CCN3CCCC3)c(=O)c1n2C do in these assays?
PP5 primary: 1.9; PP1 inh: 0.9; KLK7 zymogen act: 24.3*; GASC-1 inh: -0.9; PG9 binder: -0.5; NR1D1 modulator: -1.1; KLK7 act conf: 4.0; EDANS-DABCYL int: 5.9*

How did COC(=O)c1cc2c(c3c4ccccc4n(S(=O)(=O)c4ccc(OC)cc4)c13)C(=O)N(Cc1ccc(N(C)C)cc1)C2 do in these assays?
KLK7 zymogen act: 0.1; PG9 binder: 1.2; NR1D1 modulator: 2.5

Results for COc1ccc(OCC(=O)Nc2cc(S(=O)(=O)N3CCCCC3)ccc2OC)cc1 ?
PP5 primary: 2.9; PP1 inh: 1.6; KLK7 zymogen act: -0.1; GASC-1 inh: 92.5; PG9 binder: 2.2; NR1D1 modulator: -6.8

Results for CCCCNC(=O)C1(C(=O)C2CC2)CC(C(=O)OCC)=NO1 (centres undefined) ?
KLK7 zymogen act: 0.3; NR1D1 modulator: -2.5

How did Cc1cccc(-c2cc(N3CCCN(C)CC3)n3nccc3n2)c1 do in these assays?
KLK7 zymogen act: 28.5*; PG9 binder: -0.7; NR1D1 modulator: -11.2; KLK7 act conf: -3.4; EDANS-DABCYL int: -3.0

How did CCOC(=O)c1c(-c2ccccc2)cn2c(C)cc(C)nc12 do in these assays?
PP5 primary: -0.6; PP1 inh: -2.8; KLK7 zymogen act: 12.7*; GASC-1 inh: -28.4; PG9 binder: 0.2; NR1D1 modulator: -8.6; KLK7 act conf: 5.9; EDANS-DABCYL int: -1.6

Results for Cc1ccc2nc3c(cc(C(=O)NCCc4ccccc4)c(=N)n3CCCN3CCOCC3)c(=O)n2c1 ?
PP5 primary: 0.7; PP1 inh: -0.5; KLK7 zymogen act: 17.3*; GASC-1 inh: -18.9; PG9 binder: 0.8; NR1D1 modulator: -2.7; KLK7 act conf: -1.5; EDANS-DABCYL int: -2.3

Results for CCN(CC)CCCNC(=O)c1cc2cc(Cl)ccc2nc1N ?
KLK7 zymogen act: 17.0*; PG9 binder: -0.2; NR1D1 modulator: -4.9; KLK7 act conf: 25.5*; EDANS-DABCYL int: 24.6*

Results for CCOC(=O)c1cc(C)[nH]c(=O)c1C#N ?
PP5 primary: 1.4; PP1 inh: -4.5; KLK7 zymogen act: 42.4*; GASC-1 inh: -24.6; PG9 binder: -0.5; NR1D1 modulator: -0.8; KLK7 act conf: 65.5*; EDANS-DABCYL int: 74.4*

How did C[C@H]1Cn2nncc2Cn2c3ccccc3c(=O)n21 do in these assays?
KLK7 zymogen act: 1.5; NR1D1 modulator: -4.3

How did CC/C=C\[C@H](O)[C@H](O)C1=C(C)C(=O)[C@]2(O1)C(=O)N[C@@](OC)(C(=O)c1ccccc1)[C@@H]2O do in these assays?
KLK7 zymogen act: 0.3; NR1D1 modulator: -1.6

Results for CCN1C=C(C(=O)OC)C(c2cccc(C)c2)C(C(=O)OC)=C1 ?
PP5 primary: 4.4; PP1 inh: -1.9; KLK7 zymogen act: 40.2*; GASC-1 inh: -1.1; PG9 binder: -1.3; NR1D1 modulator: 3.0; KLK7 act conf: -53.7; EDANS-DABCYL int: -50.8
